Screens (PubChem)
Sfp inh = Sfp phosphopantetheinyl transferase inhibition; Potency, µM, without a hit: largest response in the series, negative = inhibition, hits mostly inhibitors; AID 1490; Biochemical Sfp PPTase activity, qHTS; 310,000 compounds, 3.5% hits; Q9F4F7;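 further: the enzyme is Sfp with the accession as filed and its product quenches rhodamine fluorescence; potency means the concentration at half of the fitted maximal effect; 0% = enzyme reaction without inhibitor and -100% = no enzyme wells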
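After 15 min at room temperature with compound, 15 nM Sfp received 5 uM rhodamine-CoA plus 12.5 uM BHQ-2-ybbR (50 mM Hepes pH 7.6, 10 mM MgCl2). Rate came from the fluorescence difference over 30 min, ex 525/em 598 nm.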
uPA generation = blocks generation of uPA at the cell surface; Potency, µM (highest dose often 38.3 µM), inactives show top-dose activity change, negative = inhibition, hits mostly inhibitors; cell surface uPA generation assay, qHTS; 330,000 compounds, 0.31% hits; AID 540303; active means well fitted inhibition curve with a large enough effect; inconclusive means small, poorly fitted or top-dose-only effect; inactive means no such curve, though single readings can be large or run the other way; tested in mouse RAW 264.7 cells; further: potency means the concentration at half of the fitted maximal effect; on the % scale 0 is the no-effect control and ±100 the full control effect; nearly all actives have a fitted effect of over 55% in size
TCR activator = T cell receptor activation. primary human leukocytes, anti-CD3, IL-2 HTRF, 48 h. Potency, µM (series often up to 9.22 µM), for the others: top-dose activation of IL-2 secretion, hits mostly activators. 330,000 tested, under 10 active. AID 504894; further: % of control where 0% means no effect
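IL-2 produced over 48 hr by a-CD3 bead-stimulated primary human leukocytes exposed to compounds was detected with a homogeneous time-resolved FRET immunoassay, 665nm acceptor signal after 320nm excitation.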
ClpP mod = qHTS Assay for Activators of ClpP. ATP-dependent Clp protease proteolytic subunit (Bacillus subtilis (strain 168)), P80244. purified B. subtilis ClpP, FRET peptide cleavage, 20 min. Potency, µM (top dose mostly 57.5 µM), without a hit: at the top dose activity change, negative = active. 340,000 compounds, 1.9% hits; active means well fitted falling curve with a large enough effect; inconclusive means small, poorly fitted or top-dose-only effect; inactive means no such curve, though single readings can be large or run the other way; further: potency means the concentration at half of the fitted maximal effect; the source files actives as falling curves though it sought activators and does not explain the sign; nearly all actives have a fitted effect of over 65% in size
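ClpP 10 microg/mL final, pH 8 Tris/KCl buffer with BSA, glycerol, Tween-20; compound pinned in; FRET-FV substrate; RT 20 min; Ex320/Em430; ΔFRET vs ADEP 5.8 microM, DMSO, no enzyme.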
* marks the source's active call; other numbers are inactive results; u = inconclusive; x = no result shown; [ ] = remark or other dose. A selection: hits, their analogues and other compounds. The true share with any hit is near 4.2%. Unless noted, the call rests on the fitted dose curve; in most records, active means well fitted curve in the direction sought with a large enough effect; inconclusive means small, poorly fitted or top-dose-only effect, or another doubt; inactive means no such curve, though single readings can be large; an effect the other way counts as inactive or inconclusive.

SMILES | Sfp inh | uPA generation | TCR activator | ClpP mod
Cc1c(N=Nc2c(O)[nH]c(=O)[nH]c2=O)c(=O)n(-c2ccccc2)n1C | 45µM* | -3% | 2% | -1%
CC[C@H](CO)NC(=O)[C@H]1C=C2c3cccc4[nH]cc(c34)C[C@@H]2N(C)C1 | 29% | x | x | x
C=CCn1c(O)c(C(CC)=Nc2ccc(C(=O)O)cc2)c(=O)[nH]c1=O | -7% | 0% | 4% | x
COP(=O)(CC(=O)O)c1ccccc1 (stereo unspecified) | -13% | x | 2% | -1%
Cc1ccc(-c2cn3c(=S)[nH]nc3s2)cc1 | 35µM* | -3% | 0% | 1%
CC1OC(O[C@H]2C[C@@H](O)[C@]3(CO)[C@@H]4C(CC[C@]3(O)C2)[C@@]2(O)CC[C@H](C3=CC(=O)OC3)[C@@]2(C)C[C@H]4O)C(O)C(O)C1O (stereo partly specified) | 12% | x | x | x
CCOc1ccc(Nc2ncnc3c2nnn3Cc2ccccc2)cc1 | 26% | 13% | -2% | 44%
O=C1NC(=O)N(c2ccc3c(c2)OCO3)C(=O)/C1=C/c1ccc(N2CCCC2)o1 | -9% | 5% | 2%[46.1 µM] | 1%
Cc1ccc(/C=C2/C(=O)NC(=O)N(Cc3ccc(F)cc3)C2=O)o1 | 35µM* | x | x | x
Cc1ccc(C2CC(=O)C(C=NCCN3CCN(C(=O)Cc4ccccc4)CC3)=C(O)C2)cc1 (stereo unspecified) | 9% | 1% | 4% | 32µM*
c1ccc(CN2CCC(Nc3nc(-c4cccs4)nc4ccccc34)CC2)cc1 | 79µM* | u | -4% | u
Cn1cc(/C=C2\C(=O)NC(=O)N(c3ccccc3)C2=O)c2ccccc21 | -15% | -7% | 2% | x
CC(C)c1oc(=O)cc2c1[C@@H](O)[C@H]1OC(=O)[C@@]3(C)C[C@@H](O)[C@@H](O)[C@@]2(C)C13 (stereo partly specified) | -3% | 2.2µM* | -2% | -1%
CCOc1ccccc1-n1c(O)c(C=NCCCn2ccnc2)c(=O)[nH]c1=O | 13% | -2% | -7% | 1%
Cc1cccc(N2C(=O)NC(=O)/C(=C\C=C\c3ccco3)C2=O)c1 | 45µM* | 10µM* | -2% | 0%
O=C(Cc1ccccc1)N1CCN(Cc2cccnc2)CC1 | 79µM* | 2% | -3% | -1%
CSc1ncc(/C=C2/C(=O)NC(=O)N(c3ccc(C(C)C)cc3)C2=O)cn1 | 79µM* | 7% | -3%[46.1 µM] | 1%
CC(C)c1ccc(N2C(=O)NC(=O)/C(=C/c3cnc(-c4ccccc4)nc3)C2=O)cc1 | 56µM* | 1% | 6%[46.1 µM] | -3%
CCN1/C(=C/C=C/C2=[N+](CC)c3ccccc3C2(C)C)C(C)(C)c2ccccc21 | x | x | x | -2%
CN1C(=O)/C(=C\c2ccc(N3CCCCCC3)cc2)C(=O)NC1=S | u | -8% | -2% | 1%
O=C1NC(=O)C(=Cc2coc3ccc(O)cc3c2=O)C(=O)N1 | 13µM* | -18% | -4% | -4%
CSc1ncc(/C=C2/C(=O)NC(=O)N(C)C2=O)cn1 | -95% | 2% | 0% | 0%
CC1OC(=O)C(C(C)C)NC(=O)C(C(C)C)OC(=O)C(C(C)C)NC(=O)C(C)OC(=O)C(C(C)C)NC(=O)C(C(C)C)OC(=O)C(C(C)C)NC(=O)C(C)OC(=O)C(C(C)C)NC(=O)C(C(C)C)OC(=O)C(C(C)C)NC1=O (stereo unspecified) | 27% | x | x | x
C=C1C(=O)OC2CC(C)C3C=CC(=O)C3(C)C(O)C12 (stereo unspecified) | x | -6% | -7% | 1%
CCn1c(C)cc(/C=C2\C(=O)NC(=O)N(c3ccccc3C)C2=O)c1C | 10% | -17% | -5% | -2%
SMILES | Sfp inh | uPA generation | TCR activator | ClpP mod
O=C1C(=O)c2ccccc2-c2ccccc21 | -16% | u | -1% | 2%
Cc1cc(N(CCCl)CCCl)ccc1/C=N/NC(=O)c1ccco1 | 10% | -10% | 5% | 0%
O=C1NC(=O)N(Cc2ccco2)C(=O)/C1=C/C=C/c1ccco1 | -6% | -14% | 2% | 1%
Cc1c(C(=O)OCC(C)C)[nH]c2c1C(=O)CC(c1ccco1)C2 (stereo unspecified) | 40µM* | u | -5%[46.1 µM] | -1%
CN(C)c1ccc(/C=C(\Cl)c2nc3ccccc3s2)cc1 | u | 10µM* | -3%[46.1 µM] | 1%
O=C1C=C(c2ccc3ncccc3c2)C[C@@H](c2ccc(Cl)cc2)C1 | x | u | -6% | 0%
O=C1NC(=O)C(=Cc2ccc3c(c2)OCO3)C(=O)N1 | 50µM* | x | x | x
